According to ChEMBL document CHEMBL3988442, “University of Dundee, Small-Polar-MMV Screening Library” (2021):
The whole screen tested about 69,000 compounds, of which about 950 (1.4%) showed an effect of 50% or more. Shown is part of a subset that was picked to be rich in strong results.

system: Mycobacterium tuberculosis; test: Cornell M. t heat shock assay; type: functional, organism-based; set-up: dose or concentration left out as unconfirmed; further: in the data most compounds retested in dose-response had high values

| Compound | Percent Effect |
| --- | --- |
| CCCC(O)CN1CCC(=O)N(CCOC)Cc2ccccc21 (stereo not given) | 30.93% |
| Cc1cccc(CN2CCCn3c(nnc3Cn3cccn3)C2)n1.O=C(O)C(F)(F)F | -30.89% |
| Fc1cnc(N2CCCn3cnc(COc4cccnc4)c3C2)nc1.O=C(O)C(F)(F)F | 9.371% |
| Cc1ccccc1N1CCN(c2nc(N(C)C)nc3c2CCNC3)CC1 | 99.74% |
| CCC(CN1CCCC1)NC(=O)C1(c2cccc(F)c2)CC1.O=C(O)CC(O)(CC(=O)O)C(=O)O (stereo not given) | -3.287% |
| O=C(NC[C@H]1CC[C@H](c2ccnc3ncnn32)CC1)C1CC1 | 14.38% |
| CCN1Cc2ccccc2N(C(=O)C2CCC2)CCC1=O | 52.52% |
| COc1cccc(CNC(C)C)c1OCc1ccc(C)cc1.Cl | 4.479% |
| Cc1nc(C2CCNC2)nc2c1CCC(=O)N2C.Cl (stereo not given) | 7.271% |
| Cc1ccc2[nH]c(CN(C)Cc3ccccc3C(=O)O)nc2c1 | -3.354% |
| O=C(O)C(F)(F)F.O=C(c1cscn1)N1CCc2ncnc(-c3cccnc3)c2CC1 | -9.91% |
| CC(CNCc1ccc(F)cc1)Oc1ccccn1.Cl (stereo not given) | 4.534% |
| CCCN1C[C@H]2CC[C@@H]1CN(Cc1cccc(-n3cccn3)c1)C2 | -1.729% |
| CC(C)(C)c1cnc(CNCC2CCCN2c2cccnn2)o1 (stereo not given) | -26.2% |
| Cc1ccn(-c2ccccc2NCc2ccccn2)n1 | 31.75% |
| O=C(O)C(F)(F)F.O=C(O)C(F)(F)F.c1csc(CN2CCC3(CC2)CCN(CC2CC2)CC3)n1 | -18.7% |
| Cc1ccc(CN2C[C@@H]3COC[C@H](NS(C)(=O)=O)[C@@H]3C2)s1.O=C(O)C(F)(F)F | -17.68% |
| CC(=O)c1ccc(Nc2nc(N)nc3c2nc(C)n3C)cc1 | 10.63% |
| Cc1ccc(C(=O)N2CCn3c(COCC4CC4)cnc3C2C)nc1.O=C(O)C(F)(F)F (stereo not given) | -9.703% |
| CNc1cncc(C2CCCN2Cc2ccnc(C)n2)n1 (stereo not given) | -20.32% |

| Compound | Percent Effect |
| --- | --- |
| CN(C)[C@@H]1CCN(C(=O)c2ccsc2)[C@H]1Cc1cnn(C)c1 | 4.524% |
| CC(C)c1nc(C2CCCN2CCc2ccccn2)no1 (stereo not given) | -39.31% |
| CCn1nc(C)c(-c2cncn2Cc2ccccc2CN(C)C)c1C.Cl | 2.066% |
| CC(C)CN1CCC2(C=C(C(=O)NC3CC3)c3ccccc32)CC1.O=C(O)C(F)(F)F | -0.1524% |
| CCS(=O)(=O)N1CCOCC2(CCN(c3ccccn3)C2)C1.O=C(O)C(F)(F)F (stereo not given) | -24.76% |
| CNC(=O)C1Cn2ccnc2C2(CCN(Cc3nccs3)CC2)O1.O=C(O)C(F)(F)F.O=C(O)C(F)(F)F (stereo not given) | -22.49% |
| Cc1nc(C2(O)CCCNCC2)sc1CCOc1ccccc1Cl.Cl (stereo not given) | -14.1% |
| Cc1nc(CN2CCCC2Cn2cncn2)nc2ccccc12 (stereo not given) | 19.17% |
| Cc1ccc(C(=O)N2Cc3c(CN4CCCCC4)nn(C)c3C2)cc1F.O=C(O)C(F)(F)F | -32.35% |
| c1ccc(-c2nc(SCc3nnc(C4CC4)o3)n[nH]2)nc1 | 78.14% |
| Cc1cccc(CN2C(=O)CCC23CCN(C(=O)c2ccco2)CC3)n1.O=C(O)C(F)(F)F | -22.73% |
| Cl.Fc1cccc(F)c1Cn1c(C2CCNCC2)cc2cccnc21 | -5.947% |
| c1ccc(Oc2cccc(OC34CCCN(CC3)C4)c2)cc1 (stereo not given) | 91.1% |
| O=C(CN1CCCC1Cn1cncn1)Nc1nccs1 (stereo not given) | 4.576% |
| COc1cc(N2C[C@@H]3COC[C@]3(COc3ncccc3F)C2)ncn1.O=C(O)C(F)(F)F.O=C(O)C(F)(F)F | -28.64% |
| COc1ccc(CN2C[C@@H]3OCCN(CCN4CCCC4)[C@@H]3C2)cc1.O=C(O)C(F)(F)F.O=C(O)C(F)(F)F.O=C(O)C(F)(F)F | -18.96% |
| N#Cc1ccc(NC2CCN(c3ncccn3)CC2)cc1C(F)(F)F | 101.3% |
| CS(=O)(=O)N1C[C@@H]2CC[C@H](C1)N(C(=O)CCc1n[nH]c3c1CCCC3)C2 | 3.499% |
| O=C(CN1CCc2sccc2C1)Nc1ccnc2ccnn12 | 101.6% |
| Cc1nc(CNCC2CN(C)CCO2)cs1 (stereo not given) | -7.018% |

| Compound | Percent Effect |
| --- | --- |
| O=C(Cc1cnc(-c2c(Cl)cccc2Cl)s1)N1CCOCC1 | -11.24% |
| N#Cc1ncn(CC(=O)Cc2c(F)cccc2Cl)n1 | 85.52% |
| CCCC1CCCN(Cc2csc(-c3cnn(C)c3)n2)CC1 (stereo not given) | 101.6% |
| CCCNC(=O)Cn1c(C)nn(C(C)(C)C)c1=O | 11.09% |
| CS(=O)(=O)N1CCC(Nc2ccc(C#N)c(C(F)(F)F)c2)CC1 | -3.037% |
| Cc1nc2c(c(NCc3nc4ccccc4s3)n1)CCNCC2 | 105.4% |
| CC(=O)Nc1ccc(OCc2noc(C(=O)N3CCCCC3)n2)cc1 | 65.04% |
| Cc1ccc(C(=O)N2CCC3(CC2)CC(c2cnn(C)c2)CO3)cn1.O=C(O)C(F)(F)F (stereo not given) | -3.038% |
| Cc1cccc(-c2noc(CN3CCOCC3C)n2)c1 (stereo not given) | -19.27% |
| COc1c(C2CCCN2CC(=O)Nc2nccs2)c(C)nn1C (stereo not given) | 8.304% |
| CCN(Cc1ccc2cccc(O)c2n1)CC1CCCO1 (stereo not given) | 84.2% |
| Cc1ncc(CN2CCC(c3nc4cc(Cl)ccc4o3)CC2)s1 | -15.08% |
| CCN(CC)S(=O)(=O)N1CCCC1c1cccc(Nc2ncc(C)s2)n1 (stereo not given) | 70.89% |
| CCOCc1cccc(S(=O)(=O)Nc2ncc(C)s2)c1 | 52.82% |
| CCc1nc(NCc2ccccn2)c2c(n1)c(C)nn2C | -15.98% |
| Cc1cccnc1CN(C)C(C(=O)O)c1ccc(-n2cccn2)cc1 (stereo not given) | 85.61% |
| CCOCCCNc1ncc(-c2cccc(F)c2)c(-c2nccn2C)n1 | 8.299% |
| OCC1CCCN1c1cc(N2CCN(c3ccccn3)CC2)ncn1 (stereo not given) | 0.3449% |
| Cl.N[C@@H](Cc1ccccc1)c1nnc(S(=O)(=O)Cc2ccc(Cl)cc2)o1 | -31.2% |
| Cc1cc(=O)n(CC(=O)NC(C)C)c(Nc2ccc(F)c(C)c2)n1 | -7.671% |
